Source: PubChem
Sampled rows, rich in hits. Any-hit rate of the full collection: about 8%.
Lassa entry inh – inhibitors of Lassa virus binding or cell entry; Lassa virus pseudotype entry inhibition, cell reporter; 300,000 compounds, 1.2% hits; Potency, µM (titrated, usually from 37.9 µM), usual class: inhibitors; calls by dose curve; tested in HEK293 cells; also: nearly all actives have a fitted effect of over 50% in size
HCV inhibitor – HCV inhibition; Huh7.5.1 HCVcc-Cre infection, luciferase reporter, 44 h; Potency, µM (highest dose often 41.8 µM), most hits filed as inhibitors; 340,000 compounds, 3.4% hits; active = well fitted inhibition curve with a large enough effect; inconclusive = small, poorly fitted or top-dose-only effect, or another doubt; inactive = no such curve, though single readings can be large or run the other way
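Infectious HCVcc-Cre (~0.5 moi) was added to cells just after compound, with cells seeded 4 h earlier at 1,000 per well. Luciferase activity after 44 h culture reported infection; substrate was incubated 15 min at room temperature before reading.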
MARV entry inh – Marburg virus entry inhibition. Marburg virus pseudotyped entry inhibition, cell reporter. 300,000 compounds, 1.8% hits. AID 540276. Potency, µM (titrated, usually from 37.8 µM), most hits filed as inhibitors; calls by dose curve; tested in HEK293 cells
SARS PLP yeast – inhibitors of SARS-CoV papain-like protease in yeast; S. cerevisiae expressing SARS-CoV PLpro, growth rescue; Potency, µM (top dose mostly 32.9 µM), most hits filed as activators; 330,000 compounds, 0.19% hits; AID 485353; calls by dose curve; also: nearly all actives have a fitted effect of over 55% in size
FMDV antiviral – antivirals against foot and mouth disease virus; 410,000 compounds, 1.2% hits; Potency, µM (doses to about 57.9 µM), actives largely listed as inhibitors; FMDV antiviral cell-based qHTS; calls by dose curve; tested in HEK293T cells; also: read-out not given here; nearly all actives have a fitted effect of over 45% in size
HCMV antiviral – blocks human cytomegalovirus replication; HFF cells, HCMV-luciferase reporter, 72 h; hits give low values; 410,000 compounds, 4.5% hits; activity change, negative = inhibition, % at 57.5 µM; AID 1259415; in the data active = activity change below about -60%; inconclusive = no clear call, values can overlap the other calls; inactive = above about -39%
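Cell-based, HFFs, 1000 cells/well, 16 h 37C; cpds in DMSO + HCMV-luc, MOI 1 PFU/cell; 72 h 37C; OneGlo luminescence after 5 min RT; norm. to buffer vs Salinomycin 10uM.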
Large screens that a line does not name were inactive.

O=C1C(c2ccccc2)=[N+]([O-])c2ccccc21	HCV inhibitor 10µM, FMDV antiviral inconclusive (no result: Lassa entry inh, MARV entry inh)
CC(C)N1C[C@@H](Sc2ccccn2)C[C@H]1C(=O)Nc1ccc2c(c1)Nc1ccccc1CC2	none (no result: Lassa entry inh, HCV inhibitor, MARV entry inh, SARS PLP yeast, HCMV antiviral)
Cc1ccc(-c2csc(NC(=O)c3ccc(-c4ccccc4)cc3)n2)o1	HCV inhibitor 8.91µM (no result: Lassa entry inh, MARV entry inh, HCMV antiviral)
O=S1(=O)N[C@@H](Cc2ccccc2)COc2cc(N3CCSCC3)ccc21	none (no result: Lassa entry inh, HCV inhibitor, MARV entry inh, SARS PLP yeast)
COCCN1C(=O)C(CC(=O)Nc2ccc(C(=O)O)cc2)SC1=Nc1ccccc1 (stereo unspecified)	none
CCOC(=O)Cn1c(S(=O)(=O)Cc2ccc(Cl)cc2)nc(-c2ccccc2)c1-c1ccccc1	Lassa entry inh inconclusive, HCV inhibitor 35µM, MARV entry inh inconclusive, HCMV antiviral inconclusive
COc1ccc(OC)c(Nc2nc(N(C)c3ccccc3)nc(N)c2[N+](=O)[O-])c1	HCV inhibitor 5µM (no result: Lassa entry inh, MARV entry inh)
Cc1ccc(CN(Cc2ccco2)C(=O)COc2ccc(C)c(C)c2)cc1	Lassa entry inh inconclusive, MARV entry inh inconclusive (no result: HCV inhibitor, SARS PLP yeast)
O=Cc1c(SCCO)nc2ccccn2c1=O	none (no result: Lassa entry inh, MARV entry inh)
COc1ccc(NS(=O)(=O)c2cc(OC)ccc2NC(=O)c2cc(C)oc2C)cc1	HCV inhibitor 4.5µM, MARV entry inh inconclusive
c1ccc(C(c2c[nH]c3ccccc23)c2c[nH]c3ccccc23)nc1	none
CCCCCCCCCCCCCCC(C(=O)OC)C(O)(CC(=O)OC)C(=O)OC (stereo unspecified)	none (no result: Lassa entry inh, HCV inhibitor, MARV entry inh, SARS PLP yeast, HCMV antiviral)
O=C(Nc1ccc(Br)cc1)c1ccc(Cl)c(S(=O)(=O)N2CCCCCC2)c1	Lassa entry inh inconclusive, FMDV antiviral 28µM (no result: HCV inhibitor, MARV entry inh, SARS PLP yeast)
O=C(NCCN1CCOCC1)c1ccc(Cl)c(Cl)c1	none
O=C(CSc1nc2nc(-c3cccs3)cc(C(F)(F)F)c2c(=O)[nH]1)Nc1ccc(F)c(F)c1	Lassa entry inh inconclusive, HCV inhibitor inconclusive, MARV entry inh inconclusive, FMDV antiviral inconclusive, HCMV antiviral -97
COc1cccc(CNC(=O)Cc2c(C)c3ccc(OC)c(C)c3oc2=O)c1	none (no result: HCV inhibitor, SARS PLP yeast)
CCCCn1c(=O)c(-[n+]2ccccc2)c([O-])c2ccccc21	HCMV antiviral -62
CCOc1ccc2oc(C(=O)NC3CCN(Cc4ccccc4)CC3)c(C)c2c1	Lassa entry inh 11µM, HCV inhibitor inconclusive, MARV entry inh inconclusive, FMDV antiviral inconclusive, HCMV antiviral inconclusive
CC(=O)NCc1c(Cl)cccc1-n1cccc1	SARS PLP yeast 10µM
COc1ccc([C@]23Cc4cc(C#N)ccc4C(O2)c2c(c4ccc(OC)cc4oc2=O)O3)cc1	MARV entry inh inconclusive (no result: Lassa entry inh, HCV inhibitor, FMDV antiviral, HCMV antiviral)
COC(=O)c1c(C(=O)OC)c2ccccn2c1C(=O)c1ccc([N+](=O)[O-])cc1	FMDV antiviral inconclusive, HCMV antiviral -102
CCOC(=O)c1ccccc1NC(=O)CSc1cccc[n+]1[O-]	none
CSc1ccccc1OCc1cc(C(=O)N2CCN(c3ccccc3)CC2C)no1 (stereo unspecified)	Lassa entry inh inconclusive, HCV inhibitor inconclusive
O=C1CN(C(=O)Cn2ncc(Cl)c(Cl)c2=O)c2ccccc2N1	Lassa entry inh inconclusive, HCV inhibitor 5.6µM, MARV entry inh inconclusive, FMDV antiviral inconclusive, HCMV antiviral -95
COc1cccc(CSc2nc3n(n2)C(CC(C)C)C(C(=O)Nc2ccccc2OC)=C(C)N3)c1 (stereo unspecified)	HCMV antiviral -70 (no result: HCV inhibitor, MARV entry inh, SARS PLP yeast)
COc1ccc(-c2cc3ccccc3n2CC(O)CNCCO)cc1 (stereo unspecified)	MARV entry inh inconclusive
CCC(C)Nc1nc(N)c([N+](=O)[O-])c(Nc2cc(OC)ccc2OC)n1 (stereo unspecified)	Lassa entry inh inconclusive, HCV inhibitor inconclusive, MARV entry inh inconclusive, FMDV antiviral inconclusive, HCMV antiviral inconclusive
NC(=O)c1cc(-c2ccccc2)nc(N2CCCCCC2)n1	none
O=C(C1CCN(Cc2ccc(F)cc2)CC1)N1CCN(C/C=C/c2ccccc2)CC1	Lassa entry inh inconclusive, HCV inhibitor inconclusive, MARV entry inh inconclusive, HCMV antiviral inconclusive
FC(F)(F)c1ccc(CN2C[C@@H]3C(c4ccc(Cl)nc4)C4(c5cccnc5)CC3(C4)[C@H]2c2ccccc2)cc1 (stereo partly specified)	FMDV antiviral inconclusive, HCMV antiviral -67 (no result: Lassa entry inh, MARV entry inh)
CCN(c1cccc(C)c1)S(=O)(=O)c1ccc(-c2cc(C)no2)s1	HCMV antiviral -65.4 (no result: Lassa entry inh, MARV entry inh)
CN(C)CCNC(=S)Nc1ccccc1C(C)(C)C	none
CC1=Nc2cc(C(=O)NCCc3ccc(Cl)cc3)ccc2Sc2c(C)ccc(C)c21	Lassa entry inh inconclusive, MARV entry inh inconclusive, HCMV antiviral -88 (no result: HCV inhibitor, SARS PLP yeast)
CC1CN=C(c2cc(Cl)c(N)c(Cl)c2)c2c3ccccc3[n+]([O-])n21 (stereo unspecified)	none (no result: Lassa entry inh, HCV inhibitor, MARV entry inh, SARS PLP yeast, FMDV antiviral)
O=C(COc1ccc([N+](=O)[O-])cc1)Nc1nc(-c2ccccn2)cs1	Lassa entry inh inconclusive, HCV inhibitor 10µM, MARV entry inh inconclusive, HCMV antiviral -71.4
Cc1cc(OC(C)C(=O)Nc2ccccc2C(=O)N2CCCC2)ccc1Cl (stereo unspecified)	none (no result: HCV inhibitor)
CCOC(=O)C1CCN(CC(O)COCc2ccc3c(c2)OCO3)CC1 (stereo unspecified)	none (no result: Lassa entry inh, MARV entry inh)
CCOc1ccc(S(=O)(=O)NCCC(=O)N2CC=C(c3ccccc3)CC2)cc1	HCV inhibitor 22µM, FMDV antiviral inconclusive, HCMV antiviral inconclusive (no result: Lassa entry inh, MARV entry inh)
COc1cccc(CSc2nc3n(n2)C(c2cccc(F)c2)C(C(=O)Nc2ccccc2C)=C(C)N3)c1 (stereo unspecified)	none (no result: HCV inhibitor, MARV entry inh, SARS PLP yeast)
COc1ccc(CN2CCN(CCSc3ccc(C)cc3)CC2)c(OC)c1OC	HCV inhibitor 14µM, FMDV antiviral inconclusive (no result: Lassa entry inh, MARV entry inh)
CCOC(=O)/C=C/S(=O)(=O)c1ccc(NC(C)=O)cc1	HCV inhibitor inconclusive, FMDV antiviral inconclusive, HCMV antiviral -99
COc1ccc(NC(=O)c2c(C)oc3ccc(O)c(CN4CCCC(C)C4)c23)cc1 (stereo unspecified)	MARV entry inh inconclusive (no result: HCV inhibitor, SARS PLP yeast)
COc1ccccc1Cc1nc2ccccc2nc1SCC(=O)N1CCC(C)CC1	HCMV antiviral inconclusive (no result: HCV inhibitor, MARV entry inh, SARS PLP yeast)
Cc1ccccc1/C=C\c1nc2ccccc2c(=O)[nH]1	Lassa entry inh inconclusive, HCV inhibitor 10µM, MARV entry inh inconclusive
COc1ccc(NC(=S)Nc2cccc(S(=O)(=O)N3CCCCC3)c2)cc1	MARV entry inh inconclusive, HCMV antiviral -64
